High-throughput results: PubChem BioAssay, National Center for Advancing Translational Sciences (NCATS)
Rows were chosen to be rich in hits. Some 0.34% of all compounds tested hit in one or more screens of this group.
Vif-APOBEC3G blk – qHTS for Inhibitors of Vif-A3G Interactions: qHTS; DNA dC->dU-editing enzyme APOBEC-3G (Homo sapiens), Q9HC16; HeLa A3G-eYFP + Vif (tagged APOBEC3G with the HIV-1 protein that degrades it), YFP fluorescence, overnight; Potency, µM (highest dose often 46.1 µM), for the others: at the highest dose activity, negative = active, actives largely listed as inhibitors; 0.076% of 410,000 active; AID 602310, 2012; also: % is scaled to controls: 0 for no effect and ±100 for the full control effect; nearly all actives have a fitted effect of over 60% in size
Target sequence (Q9HC16 whole entry, looked up): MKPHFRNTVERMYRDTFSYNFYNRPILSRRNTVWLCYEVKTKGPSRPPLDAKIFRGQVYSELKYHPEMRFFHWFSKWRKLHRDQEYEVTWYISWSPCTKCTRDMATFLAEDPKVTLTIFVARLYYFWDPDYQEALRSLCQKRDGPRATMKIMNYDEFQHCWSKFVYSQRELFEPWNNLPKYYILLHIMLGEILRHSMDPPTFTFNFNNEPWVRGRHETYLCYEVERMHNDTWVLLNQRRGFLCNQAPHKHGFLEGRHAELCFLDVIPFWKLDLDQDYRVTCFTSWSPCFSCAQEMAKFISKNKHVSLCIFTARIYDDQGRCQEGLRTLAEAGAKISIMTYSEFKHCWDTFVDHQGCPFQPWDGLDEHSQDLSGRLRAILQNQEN
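Read-out is eYFP fluorescence (Ex 488/Em 500-530) from Vif-expressing HeLa A3G-eYFP cells; more signal means A3G escaped Vif-mediated degradation. Cells plated overnight, compound pinned in, incubated overnight at 37 deg C.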
Epigenetic reg – Quantitative High-Throughput Screen for Regulators of Epigenetic Control; murine LDR cells, GFP reporter derepression, 30 h; Potency, µM (series often up to 53.9 µM), inactives show at the highest dose GFP activation, most hits filed as activators; 0.2% of 280,000 active; AID 1865, 2009; also: % of control where 0% means no effect; nearly all actives have a fitted effect of over 60% in size
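GFP-positive cell count by laser-scanning cytometry (objects 20–120 um) after 30 h, 37 C compound exposure of murine LDR cells; reporter is CMV-GFP integrated at a silenced locus, inducible by HDAC or DNMT inhibitors.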
Vif-APOBEC3F blk – qHTS for Inhibitors of Vif-A3F Interactions: qHTS. HeLa A3F-eYFP + Vif (tagged APOBEC3F with the HIV-1 protein that degrades it), YFP fluorescence increase. Potency, µM (series often up to 46.1 µM), for inactives: at the highest dose activity, negative = active. 0.2% of 390,000 active; also: % of control where 0% means no effect; nearly all actives have a fitted effect of over 65% in size
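Fluorescence increase (Ex 488/Em 500-530) after overnight compound treatment at 37 deg C flags inhibition of Vif-driven A3F-eYFP loss in stable HeLa A3F-eYFP/Vif cells seeded overnight beforehand.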
* hit, by the source's call; ? = inconclusive; . = no result given. Calls follow the shape of the dose curve; as a rule, active = well fitted curve in the direction sought with a large enough effect; inconclusive = small, poorly fitted or top-dose-only effect, or another doubt; inactive = no such curve, though single readings can be large; an effect the other way counts as inactive or inconclusive. Potency is read from the fitted curve at half-maximal effect.

SMILES | Vif-APOBEC3G blk | Epigenetic reg | Vif-APOBEC3F blk
Cc1ccc2c(C)ccnc2c1 | 0% | . | .
Cc1ccc2oc(/N=C(\N)NC(=O)C3CC3)nc2c1 | ? | 5% | -4%
CCN1/C(=C/c2ccc3cc(C)ccc3[n+]2CC)Sc2ccccc21 | -8% | ? | -172%
COc1cc(/C=N/Nc2snc(SC)c2C#N)ccc1O | ? | -1% | -11%
O=C(CSc1nc2c([nH]c3ccccc32)c(=O)n1-c1cccc(Cl)c1)N1CCc2ccccc21 | 1% | 3% | 7%
CN(C)c1ccc(/C=C/c2ccnc3ccccc23)cc1[N+](=O)[O-] | 1% | . | .
COC(=O)[C@@]1(Cc2ccccc2)[C@H]2c3cc(C(=O)N(C)C)n(Cc4ccccn4)c3C[C@H]2CN1C(=O)c1ccccc1 | . | -4% | .
CNC(=O)c1[nH]nc2c1CCc1ccccc1-2 | 0% | . | ?
CN(C)CCC(=O)N1C/C(=C/c2ccccc2)C(=O)/C(=C\c2ccccc2)C1 | ? | . | 0%
C/C(=N\NC(=O)c1ccc(O)cc1)c1ccc2c(c1)Nc1ccccc1S2 | 2% | 0% | -19%
COc1ccc(NC(=O)c2sc3nc(-c4cccnc4)ccc3c2N)cc1 | -5% | ? | ?
Cc1cccc(NC(c2cccc(Cl)c2)c2ccc3cccnc3c2O)n1 (centres undefined) | -15% | -1% | -9%
S=Cc1nc2ccccc2[nH]1 | -2% | . | .
CC(C)[C@H]1COCCS(=O)(=O)N1Cc1cccc([N+](=O)[O-])c1 | 0% | . | .
CSc1nsc(/C=C/Nc2ccc(C)c(C)c2)c1C#N | -31% | 3.5µM* | ?
Clc1ccc(/C=C/c2ccncc2)cc1Cl | -2% | . | .
N#CC1=C(N)Oc2cc(N)ccc2C1c1ccc(F)cc1F (centres undefined) | 13µM* | . | 22µM*
CCC(C)Sc1c(C(C)C)cnc2c1c(=O)n(C)c(=O)n2C (centres undefined) | 2% | -1% | -5%
O=C(CSc1nc2ccccc2s1)c1cc2ccccc2o1 | ? | 10% | 25µM*
CN(C(=O)CSc1nc2ccccc2n1CC(=O)N(C)c1ccc(F)cc1)c1ccccc1 | 2% | 0% | 3%
COc1ccc(OC)c2c(/C=C/c3c(C)[nH]c4ccccc34)ccnc12 | 0% | . | .
Cc1ccc2nc3sc(C(=O)NCc4ccco4)c(N)c3cc2c1 | -20% | 16µM* | ?
Cc1cc(C(=O)Nc2c(F)cc(F)cc2Br)cs1 | 0% | . | 1%
COc1ccc(C(NC(=O)COc2ccc(C#N)cc2)c2ccc(OC)cc2)cc1 | -3% | . | .
O=C(NCCCc1nc2ccccc2n1Cc1ccccc1Cl)c1ccco1 | 1% | -2% | 1%
SMILES | Vif-APOBEC3G blk | Epigenetic reg | Vif-APOBEC3F blk
Cc1noc(C)c1CSc1nc2[nH]ncc2c(=O)n1-c1ccccc1 | -31% | 0% | -16%
COC(=O)CCCCCN1C(=O)NC(CC2CC2)C(C(=O)OCc2ccccc2)=C1C (centres undefined) | . | 3% | .
Cc1cccc(Nc2nnc(SC/C(O)=C(\C#N)c3nc4ccccc4[nH]3)s2)c1 | -27% | 0% | 22µM*
CCCCC(=O)Nc1sc2c(c1C(=O)OCC)CCC(C=O)=C2Cl | . | 11µM* | .
CCCC(=O)NC(c1cccs1)c1cc(Cl)c2cccnc2c1O (centres undefined) | -1% | ? | 0%
COc1cc(C(=O)Nc2ccccc2-c2nc(-c3ccccc3)no2)cc(OC)c1OC | 5% | 0.63µM* | -8%
O=C(Nc1cc(C(F)(F)F)ccc1-n1cncn1)c1ccc(Br)cc1 | -1% | -1% | 16%
CN=CC1=C(O)c2ccccc2C1=O | -7% | 3% | -7%
O=C(CN1C(=O)S/C(=C/c2cccn2-c2ccc(O)cc2)C1=O)N1CCCC1 | -9% | . | 0%
O=C(COc1ccccc1C(=O)Nc1ccccc1)Nc1ccccc1-c1ccccc1 | 0% | . | .
CCCCC(=O)NC(c1ccccc1OC)c1ccc2cccnc2c1O (centres undefined) | -25% | 3.5µM* | -11%
N#Cc1c(NC(=S)NC(=O)c2ccccc2)sc2c1CCCC2 | -2% | 0% | 2%
CC(=O)N/N=C/c1cc(C(C)C)cc(/C=N/NC(C)=O)c1O | ? | 0% | 32µM*
CSc1nsc(/C=C/Nc2ccc(C)cc2)c1C#N | 13µM* | -1% | ?
O=S(=O)(Nc1nc2ccccc2nc1Cl)c1ccc(F)cc1 | -10% | 12% | 0%
CSc1ccccc1NC(=O)COC(=O)CCC(=O)c1ccc(F)cc1 | -1% | . | -1%
Nc1c(C(=O)Nc2ccccc2F)sc2nc(Cc3ccccc3)cc(C(F)(F)F)c12 | 0% | 13µM* | ?
CC1CCN(C(=O)CSc2nc3ccccc3nc2Cc2ccccc2)CC1 | 2% | -4% | 6%
CCOc1ccccc1NC(=O)c1nc(SCc2ccccc2F)ncc1Cl | 3% | . | .
CC(C)(C)n1ncc2c(=O)n(Cc3ccc(-c4ccccc4C#N)cc3)cnc21 | 0% | . | .
COc1ccccc1NC(=O)c1oc2ccccc2c1NC(=O)c1cccc(OC)c1OC | 5.6µM* | 2% | -12%
O=S(=O)(Nc1nc2ccccc2nc1Nc1cccc(S(=O)(=O)N2CCCCC2)c1)c1ccccc1 | ? | 0% | 10µM*
Cc1cccc(/C=C/c2cccs2)n1 | 4% | . | .
CS(=O)(=O)N1CCN(/[N+]([O-])=N/Oc2ccc([N+](=O)[O-])cc2[N+](=O)[O-])CC1 (tested in a mixture with another compound) | -1% | . | .
O=C(Nc1ccccc1)C(Cc1ccccc1)N1Cc2ccccc2C1=O (centres undefined) | 1% | 1% | 7%
SMILES | Vif-APOBEC3G blk | Epigenetic reg | Vif-APOBEC3F blk
COc1cc(/C=C2/SC(=S)N(CCC(=O)Nc3ccccc3)C2=O)cc(OC)c1OC | ? | . | 11µM*
COc1ccc(Nc2nc3cc(C)ccc3cc2C#N)cc1 | ? | . | 22µM*
Nc1c(C(=O)Nc2nc3ccccc3s2)sc2nc(-c3cccs3)ccc12 | 11µM* | ? | 7.9µM*
COc1cc(C(CC(=O)NCc2ccc(F)cc2)N2Cc3ccccc3C2=O)cc(OC)c1OC (centres undefined) | -1% | -1% | -1%
Cc1cc(=O)n(C(C)C(=O)NCc2ccccc2Cl)c2c1c(C)nn2-c1ccccc1 (centres undefined) | 0% | 9% | -1%
C=CCN1C(=O)c2cccc3c(N4CCCCC4)ccc(c23)C1=O | ? | ? | 7.1µM*
Fc1ccccc1Nc1nc2ccccc2n2nnnc12 | -27% | ? | 25µM*
c1ccc2c(c1)sc[n+]2CCC1CCCCC1 | -1% | . | .
CN(C)c1ccc(/C=C(\C#N)C(=O)Nc2nc3c(s2)CCN(Cc2ccccc2)C3)cc1 | ? | 7.9µM* | -649%
COc1ccc(-n2c(=O)c3c4c(sc3n(Cc3ccc(C)cc3C)c2=O)CCC4)c(OC)c1 | 5% | 0% | -7%
COC(=O)c1[nH]c2c(c1C(=O)OC)CCc1ccccc1-2 | -10% | . | 8.9µM*
CCOC(=O)C1CCCN(C(=O)Cn2ncn3c(cc4sc(CC)cc43)c2=O)C1 (centres undefined) | -7% | 0% | -9%
N#Cc1c(NC(=S)NC(=O)c2ccccc2)sc2c1CCN(CCc1ccccc1)C2 | . | 5.6µM* | .
CCN1C(=O)/C(=C/C=C2/SCCN2C)SC1=S | ? | -1% | ?
C[n+]1ccnc2ccccc21 | -15% | . | .
